Values without a mark were called inactive. Results filed as inconclusive are left out. Calls of active or inactive are those of the source. Unless noted, the call rests on the fitted dose curve; in most records, active means well fitted curve in the direction sought with a large enough effect in the repeat runs; inconclusive means weak or mixed curves; inactive means no such curve, though single readings can be large; an effect the other way counts as inactive or inconclusive.

A short description of experiment [1]: qHTS assay to identify small molecule antagonists of the androgen receptor (AR) signaling pathway using the MDA cell line in the presence of 0.5 nM R1881 - cell viability counter screen (AID 1259242). Further: nearly all actives have a fitted effect of over 45% in size. The method, boiled down:
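R1881 at 0.5 nM final stimulated MDA-kb2 cells during 16 hr compound treatment at 37C. Cytotoxicity read: CellTiter-Fluor fluorescence after 30 min.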

For experiment [2], the target named is Androgen receptor (Homo sapiens) (UniProt P10275). As to the kind of experiment: qHTS assay to identify small molecule antagonists of the androgen receptor (AR) signaling pathway using the MDA cell line in the presence of 0.5 nM R1881 (AID 1259243). Further: nearly all actives have a fitted effect of over 50% in size. The essentials: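 We exposed MDA-kb2 cells to compounds under 0.5 nM R1881 stimulation for 16 hr at 37C and quantified MMTV-driven luciferase by luminescence.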

Experiment [3] has as its target Estrogen receptor (Homo sapiens) (UniProt P03372). The experiment in a line: qHTS assay to identify small molecule antagonists of the estrogen receptor alpha (ER-alpha) signaling pathway using the BG1 cell line in the presence of 0.1 nM 17-beta-estradiol (AID 1259244). Further: nearly all actives have a fitted effect of over 50% in size. The essentials:
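VM7Luc4E2; 4xERE-luciferase; 0.1 nM E2 final; 22 h co-incubation, 37C; ONE-Glo luminescence after 30 min at room temperature.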
In general terms: In qHTS, concentration-response curves come from the screen itself.

Experiment [4] can be described thus: qHTS assay to identify small molecule phospholipidosis (PLD) inducers (AID 1259344; active means well fitted curve in the direction sought with a large enough effect; an effect the other way counts as inactive or inconclusive). The essentials:
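Fluorescent phospholipid staining (LipidTOX Red) measured by automated microscopy in fixed HepG2 cells after 24 h treatment; nuclei counterstained with Hoechst 33342; amiodarone as reference inducer.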

Experiment [5] is described as follows: qHTS assay to identify small molecule HDAC inhibitors (AID 1259364). Further: potency means the concentration at half of the fitted maximal effect.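 Further: wild-type HCT-116 cells with endogenous class I/II HDAC activity; nearly all actives have a fitted effect of over 45% in size.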 The essentials: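 Relative class I and II HDAC activity is taken from the luminogenic signal in HCT-116 cells, with compound exposure 2 hr and reagent development 30 min at room temperature.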
Experiment [6] in a line: qHTS assay to identify small molecule HDAC inhibitors - cell viability counter screen (AID 1259365). Further: series mostly up to about 92 µM; nearly all actives have a fitted effect of over 50% in size. The method, boiled down: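 Cytotoxicity was gauged in wild-type HCT-116 cells after a brief 2hr treatment with DMSO-dissolved compounds at 37C and 5% CO2, using CellTiter-Glo luminescence developed for 30min at room temperature.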
Experiment [7] is described as follows: qHTS assay to identify small molecule agonists of the sonic hedgehog signaling (Shh) pathway - cell viability counter screen (AID 1259366). Further: nearly all actives have a fitted effect of over 50% in size. The essentials: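 Stable Gli1-Luc NIH/3T3 clone, 2,000 cells/well. Compound exposure 24hr at 37C. Read-out: CellTiter-Fluor fluorescence.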
Experiment [8] can be described thus: qHTS assay to identify small molecule antagonists of the sonic hedgehog signaling (Shh) pathway - cell viability counter screen (AID 1259367). Further: nearly all actives have a fitted effect of over 55% in size. The essentials:
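Using CellTiter-Fluor, viability of Gli1-Luc reporter 3T3 cells is read by fluorescence in the wells used for the Shh luciferase assay. Treatment lasts 23 hr with conditioned medium, then reagent 1 hr at 37C.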

The nature of experiment [9]: qHTS assay to identify small molecule agonists of the sonic hedgehog signaling (Shh) pathway (AID 1259368; calls by dose curve;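 further: NIH/3T3-derived 3T3Gli1-Luc cells carrying a stable Gli1-driven firefly luciferase reporter; series mostly up to about 92 µM; nearly all actives have a fitted effect of over 15% in size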). The method, boiled down: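 Mouse fibroblast (NIH/3T3) reporter cells with stably integrated Gli1-Luc were treated 24 hr with compound; firefly luciferase luminescence served as the read-out.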
The nature of experiment [10]: qHTS assay to identify small molecule antagonists of the sonic hedgehog signaling (Shh) pathway (AID 1259369; calls by dose curve; further: nearly all actives have a fitted effect of over 45% in size; further: potency means the concentration at half of the fitted maximal effect). The essentials: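 Conditioned medium drives Shh signalling in 3T3Gli1-Luc cells; compounds in DMSO co-applied, 24hr at 37 C, then luciferase luminescence.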
The target of experiment [11] is Estrogen receptor beta (Homo sapiens) (UniProt Q92731). As to the kind of experiment: qHTS assay to identify small molecule agonists of the estrogen receptor beta (ER-beta) signaling pathway (AID 1259377; active means well fitted activation curve with a large enough effect in the signal ratio in the repeat runs, not every such curve was filed as active; the % refers to the signal ratio). The essentials:
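Measured by fluorescence intensity from a B/G FRET beta-lactamase substrate (2 h, room temperature) in ER-beta-UAS-bla HEK293T cells treated with DMSO-dissolved compounds for 16 hr at 37C and 5% CO2.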

Experiment [12] has the same target. As to the kind of experiment: qHTS assay to identify small molecule antagonists of the estrogen receptor beta (ER-beta) signaling pathway (AID 1259378; active means well fitted inhibition curve with a large enough effect in the signal ratio in the repeat runs, not every such curve was filed as active; the % refers to the signal ratio; further: potency means the concentration at half of the fitted maximal effect). The method, boiled down: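 Antagonist mode: compounds added to beta-lactamase reporter HEK293T ER-beta-UAS cells stimulated with E2 (1nM final), 16 hr at 37C. LiveBLAzer B/G FRET substrate, 2 hours room temperature, fluorescence read-out.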

The nature of experiment [13]: qHTS assay to identify small molecule agonists of the androgen receptor (AR) signaling pathway in the presence of an antagonist - cell viability counter screen (AID 1259379).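 Further: MDA-kb2 human breast cancer cells carrying an MMTV luciferase reporter; series mostly up to about 92 µM; nearly all actives have a fitted effect of over 25% in size.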 The essentials:
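A CellTiter-Fluor read-out measured viability of MDA-kb2 reporter cells (MMTV promoter with AR and GR response elements). Treatment: nilutamide 3.0uM final with compounds at 15 concentrations, 16 hr, 37C, 0% CO2.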

The nature of experiment [14]: qHTS assay to identify small molecule agonists of the estrogen receptor beta (ER-beta) signaling pathway - cell viability counter screen (AID 1259380). Further: nearly all actives have a fitted effect of over 30% in size. Further: potency means the concentration at half of the fitted maximal effect. The method, boiled down:
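Cells used were ER-beta-UAS-bla HEK293T in medium with 2% charcoal-stripped FBS. They were treated for 16 hr at 37C. Viability came from CellTiter-Glo luminescence.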

Experiment [15] concerns the target Androgen receptor (Homo sapiens) (UniProt P10275). As to the kind of experiment: qHTS assay to identify small molecule agonists of the androgen receptor (AR) signaling pathway in the presence of an antagonist (AID 1259381; calls by dose curve; further: nearly all actives have a fitted effect of over 15% in size). The method, boiled down: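 Using human MDA-kb2 cells with an MMTV promoter–luciferase construct (AR and GR response elements), agonist activity is scored under 3.0uM nilutamide (final) co-treatment; 16hr incubation, 37C, luminescence readout via ONE-Glo.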

Experiment [16] is described as follows: qHTS assay to identify small molecule antagonists of the estrogen receptor beta (ER-beta) signaling pathway - cell viability counter screen (AID 1259382). Further: series mostly up to about 92 µM; nearly all actives have a fitted effect of over 55% in size. The method, boiled down:
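Agonist-stimulated (1nM E2) ER-beta-UAS-bla HEK293T cells are incubated with library compounds for 16 hr at 37C. Cell viability is then assessed in the reporter-assay wells by adding CellTiter-Glo and reading luminescence after 30 min.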

In experiment [17] the target is Estrogen receptor (Homo sapiens) (UniProt P03372). As to the kind of experiment: qHTS assay to identify small molecule agonists of the estrogen receptor alpha (ER-alpha) signaling pathway in the presence of an antagonist (AID 1259383; calls by dose curve; further: top concentration of the series differs between compounds; nearly all actives have a fitted effect of over 15% in size). The method, boiled down:
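Using VM7Luc4E2 cells seeded 24hr before treatment, antagonist ICI-182,780 (10.0nM final) was added, followed by compounds at 15 concentrations. Plates incubated 22hr; ONE-Glo luminescence quantified reporter activity.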

Experiment [18] can be described thus: qHTS assay to identify small molecule agonists or antagonists of the thyroid stimulating hormone receptor (TSHR) signaling pathway - wild type cell line counter screen (AID 1259384; calls by dose curve). The method, boiled down: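 Counter screen in untransfected Hek293: compounds (15-point titration, triplicate) plus phosphodiesterase inhibitor Ro20-1724 added after 18 h plating; 30 min RT. Intracellular cAMP via competitive d2/cryptate immunoassay, 1 h incubation.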

For experiment [19], the target named is Thyrotropin receptor (Homo sapiens) (UniProt P16473). As to the kind of experiment: qHTS assay to identify small molecule antagonists of the thyroid stimulating hormone receptor (TSHR) signaling pathway (AID 1259385; calls by dose curve; further: nearly all actives have a fitted effect of over 20% in size). The essentials:
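Antagonist mode: compound-treated TSHR-expressing HEK293 cells were stimulated with 1.5 ng/mL TSH (final) in presence of Ro20-1724 for 30 min at RT. HTRF cAMP detection after 1 h; each compound tested at 15 concentrations, triplicate.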

Experiment [20] in a line: qHTS assay to identify small molecule antagonists of the estrogen receptor alpha (ER-alpha) signaling pathway using the BG1 cell line in the presence of 0.1 nM 17-beta-estradiol - cell viability counter screen (AID 1259241). Further: nearly all actives have a fitted effect of over 40% in size. The method, boiled down:
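Viability in VM7Luc4E2 cells after 22 hr compound exposure under 0.1 nM 17beta-estradiol stimulation, by CellTiter-Fluor.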

Sequence of Androgen receptor (Homo sapiens) (P10275 whole entry, looked up): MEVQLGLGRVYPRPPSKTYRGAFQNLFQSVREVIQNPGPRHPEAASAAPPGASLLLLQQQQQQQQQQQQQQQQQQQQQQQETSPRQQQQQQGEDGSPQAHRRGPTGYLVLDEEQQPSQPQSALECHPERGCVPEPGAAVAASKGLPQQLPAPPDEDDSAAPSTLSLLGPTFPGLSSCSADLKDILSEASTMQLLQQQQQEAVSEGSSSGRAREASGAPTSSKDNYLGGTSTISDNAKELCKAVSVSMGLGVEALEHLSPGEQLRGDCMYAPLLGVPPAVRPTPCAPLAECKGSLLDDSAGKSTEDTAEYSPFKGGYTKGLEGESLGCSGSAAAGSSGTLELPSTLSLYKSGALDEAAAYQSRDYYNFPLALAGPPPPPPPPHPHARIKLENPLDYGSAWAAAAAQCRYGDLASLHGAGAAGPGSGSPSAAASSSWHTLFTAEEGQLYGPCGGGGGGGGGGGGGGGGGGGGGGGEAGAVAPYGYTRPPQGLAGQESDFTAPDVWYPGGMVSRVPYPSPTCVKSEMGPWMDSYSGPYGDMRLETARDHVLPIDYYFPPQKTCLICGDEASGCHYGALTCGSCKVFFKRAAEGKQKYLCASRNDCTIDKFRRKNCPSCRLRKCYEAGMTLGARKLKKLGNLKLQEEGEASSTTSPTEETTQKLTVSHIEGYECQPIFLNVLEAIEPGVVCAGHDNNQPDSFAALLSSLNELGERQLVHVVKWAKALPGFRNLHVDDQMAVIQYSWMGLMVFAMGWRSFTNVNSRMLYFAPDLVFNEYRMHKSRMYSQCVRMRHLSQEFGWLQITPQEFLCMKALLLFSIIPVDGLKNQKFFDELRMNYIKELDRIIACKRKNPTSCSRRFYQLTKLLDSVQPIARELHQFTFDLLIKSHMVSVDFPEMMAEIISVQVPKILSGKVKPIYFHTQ
Sequence of Estrogen receptor (Homo sapiens) (P03372 whole entry, looked up): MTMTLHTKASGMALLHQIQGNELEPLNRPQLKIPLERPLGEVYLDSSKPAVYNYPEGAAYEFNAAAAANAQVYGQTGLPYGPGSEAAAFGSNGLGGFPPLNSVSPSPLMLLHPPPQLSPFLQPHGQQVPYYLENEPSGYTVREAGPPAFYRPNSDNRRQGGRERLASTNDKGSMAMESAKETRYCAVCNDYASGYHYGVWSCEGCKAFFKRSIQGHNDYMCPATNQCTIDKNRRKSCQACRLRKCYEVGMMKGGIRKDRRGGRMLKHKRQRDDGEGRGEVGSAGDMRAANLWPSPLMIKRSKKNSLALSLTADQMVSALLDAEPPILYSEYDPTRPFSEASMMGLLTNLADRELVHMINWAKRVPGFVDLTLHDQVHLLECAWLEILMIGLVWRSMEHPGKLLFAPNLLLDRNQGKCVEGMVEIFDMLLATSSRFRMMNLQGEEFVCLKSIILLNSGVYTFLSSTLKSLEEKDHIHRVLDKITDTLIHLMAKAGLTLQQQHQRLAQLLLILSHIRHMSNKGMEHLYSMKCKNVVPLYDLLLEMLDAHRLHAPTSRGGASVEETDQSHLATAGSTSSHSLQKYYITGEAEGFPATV
Sequence of Thyrotropin receptor (Homo sapiens) (P16473 whole entry, looked up): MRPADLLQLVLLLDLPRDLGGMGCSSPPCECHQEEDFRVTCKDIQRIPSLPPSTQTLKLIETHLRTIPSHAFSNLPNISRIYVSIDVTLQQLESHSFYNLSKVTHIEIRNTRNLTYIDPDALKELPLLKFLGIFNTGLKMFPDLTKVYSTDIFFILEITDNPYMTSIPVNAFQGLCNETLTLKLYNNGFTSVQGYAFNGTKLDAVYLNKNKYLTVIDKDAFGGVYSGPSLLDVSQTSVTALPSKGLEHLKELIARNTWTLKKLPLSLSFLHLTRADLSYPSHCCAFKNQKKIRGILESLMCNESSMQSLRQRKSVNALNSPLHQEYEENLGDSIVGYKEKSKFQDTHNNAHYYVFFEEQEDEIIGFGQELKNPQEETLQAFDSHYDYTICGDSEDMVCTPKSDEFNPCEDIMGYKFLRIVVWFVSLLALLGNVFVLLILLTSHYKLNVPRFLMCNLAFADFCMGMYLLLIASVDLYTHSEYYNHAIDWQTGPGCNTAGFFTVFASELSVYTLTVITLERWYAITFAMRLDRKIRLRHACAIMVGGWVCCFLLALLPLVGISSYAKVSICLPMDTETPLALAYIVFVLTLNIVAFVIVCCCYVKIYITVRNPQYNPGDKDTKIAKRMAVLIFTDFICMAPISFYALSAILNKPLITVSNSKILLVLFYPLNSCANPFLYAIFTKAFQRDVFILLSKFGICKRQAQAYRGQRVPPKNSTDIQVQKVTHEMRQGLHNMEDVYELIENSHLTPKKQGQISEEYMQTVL
Sequence of Estrogen receptor beta (Homo sapiens) (Q92731 whole entry, looked up): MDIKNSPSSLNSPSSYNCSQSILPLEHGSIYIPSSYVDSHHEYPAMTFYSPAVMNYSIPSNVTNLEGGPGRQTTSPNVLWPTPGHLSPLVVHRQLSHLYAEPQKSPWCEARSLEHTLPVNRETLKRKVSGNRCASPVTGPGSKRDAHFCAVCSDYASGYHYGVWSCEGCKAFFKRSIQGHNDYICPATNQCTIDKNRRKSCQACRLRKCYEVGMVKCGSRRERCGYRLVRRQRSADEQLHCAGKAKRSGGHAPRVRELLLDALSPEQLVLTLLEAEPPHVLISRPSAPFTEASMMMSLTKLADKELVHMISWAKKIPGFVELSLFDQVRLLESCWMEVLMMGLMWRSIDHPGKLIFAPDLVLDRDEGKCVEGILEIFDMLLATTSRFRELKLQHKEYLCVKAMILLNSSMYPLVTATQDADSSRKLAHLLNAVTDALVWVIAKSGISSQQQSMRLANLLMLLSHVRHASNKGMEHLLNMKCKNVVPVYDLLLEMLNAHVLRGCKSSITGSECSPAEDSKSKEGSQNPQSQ

Regarding `CC(=O)N(O)CCCCCNC(=O)CCC(=O)N(O)CCCCCNC(=O)CCC(=O)N(O)CCCCCN`, the Potency result in experiment [1], in experiment [2], in experiment [3], in experiment [4], in experiment [5] and in experiment [7] was “inactive” each time. Also, the Potency result in experiment [8], in experiment [10], in [11], in experiment [12], in [13] and in [14] was “inactive” throughout. The Potency entry in experiment [15], in [16], in [17], in experiment [18] and in experiment [19] was “inactive” throughout. The outcome in experiment [6] and in experiment [9] was inactive.
Consider `Cc1c(Cn2ccnc2)c2ccccc2n1CCC(=O)O`, for which the Potency entry in experiment [20], in experiment [4], in [5], in experiment [7], in experiment [8] and in experiment [10] was “inactive” in each case. Moreover, the Potency entry in [11], in [12], in experiment [13], in experiment [14], in [16] and in [18] was “inactive” in each case. Further, in experiment [19], the Potency result is “inactive”. Also, in experiment [6], the outcome was inactive.
Consider `Nc1ccc(C(=O)N2CC3CC(CN(Cc4ccccc4)C3)C2)cc1`, for which the Potency entry in experiment [20], in experiment [3], in [5], in [7], in [8] and in [10] was “inactive” throughout. The Potency entry in experiment [11], in [12], in experiment [13], in experiment [16], in experiment [17] and in [19] was “inactive” each time. Further, the call in experiment [6] and in experiment [9] was inactive.
For the molecule `CCCCCOC(=O)c1ccc(O)cc1`, the Potency result in [20], in experiment [3], in [7], in [13], in [16] and in experiment [19] was “inactive” in each case. In addition, the Potency in experiment [5] is 24.6 µM (active); in experiment [10] it was 39 µM (active); in experiment [12], 24.6 µM (active); in [14], 55.1 µM (active). In addition, the outcome in experiment [6] and in experiment [9] was inactive.
Regarding `O=C(O)c1cn(C2CC2)c2cc(Cl)c(F)cc2c1=O`, the Potency result in [20], in experiment [2], in experiment [3], in experiment [7], in experiment [8] and in experiment [10] was “inactive” each time. For the same molecule, the Potency result in [11], in experiment [13], in [14], in experiment [15], in experiment [16] and in experiment [18] was “inactive” in each case. For the same molecule, the Potency result in experiment [19] is “inactive”. For the same molecule, the molecule was called inactive in experiment [6] and in experiment [9].
For the molecule `S=C(S)NCCNC(=S)S`, the Potency entry in experiment [20], in experiment [5], in experiment [7], in [8], in [10] and in [11] was “inactive” in each case. Also, the Potency result in experiment [12], in experiment [13], in experiment [14], in experiment [16], in [18] and in [19] was “inactive” throughout. In addition, in [6], the molecule was called inactive.
`CC(=O)/C(C)=C/C1C(C)=CCCC1(C)C` (stereo unspecified): the Potency result in [20], in experiment [3], in experiment [7], in [8], in experiment [10] and in [13] was “inactive” throughout. Besides, the Potency result in [17], in experiment [18] and in experiment [19] was “inactive” in each case. Besides, the result in experiment [6] and in [9] was inactive.
On to `O=C1[C@H](CC[C@H](O)c2ccc(F)cc2)[C@@H](c2ccc(O)cc2)N1c1ccc(F)cc1`, for which the Potency result in experiment [20], in experiment [4], in experiment [5], in experiment [7], in [8] and in experiment [10] was “inactive” in each case. The Potency result in [11], in experiment [13], in [14], in [16], in experiment [17] and in experiment [19] was “inactive” throughout. In addition, the molecule was called inactive in experiment [6].

The values are drawn from PubChem BioAssay (Tox21).
